Most compounds without a hit are left out; they make up all but 10% or so of the library.
hNpr1 antagonist = human Npr1 receptor antagonism; Potency, µM (series often up to 46.3 µM), without a hit: at the top dose activity change, negative = inhibition, actives largely listed as inhibitors; hit rate 1.6% among 76,000; HEK293 hNpr1 GloSensor cGMP, ANP-stimulated luminescence; P16066; calls by dose curve; also: % is scaled to controls: 0 for no effect and ±100 for the full control effect; nearly all actives have a fitted effect of over 60% in size
Target sequence (P16066 whole entry, looked up): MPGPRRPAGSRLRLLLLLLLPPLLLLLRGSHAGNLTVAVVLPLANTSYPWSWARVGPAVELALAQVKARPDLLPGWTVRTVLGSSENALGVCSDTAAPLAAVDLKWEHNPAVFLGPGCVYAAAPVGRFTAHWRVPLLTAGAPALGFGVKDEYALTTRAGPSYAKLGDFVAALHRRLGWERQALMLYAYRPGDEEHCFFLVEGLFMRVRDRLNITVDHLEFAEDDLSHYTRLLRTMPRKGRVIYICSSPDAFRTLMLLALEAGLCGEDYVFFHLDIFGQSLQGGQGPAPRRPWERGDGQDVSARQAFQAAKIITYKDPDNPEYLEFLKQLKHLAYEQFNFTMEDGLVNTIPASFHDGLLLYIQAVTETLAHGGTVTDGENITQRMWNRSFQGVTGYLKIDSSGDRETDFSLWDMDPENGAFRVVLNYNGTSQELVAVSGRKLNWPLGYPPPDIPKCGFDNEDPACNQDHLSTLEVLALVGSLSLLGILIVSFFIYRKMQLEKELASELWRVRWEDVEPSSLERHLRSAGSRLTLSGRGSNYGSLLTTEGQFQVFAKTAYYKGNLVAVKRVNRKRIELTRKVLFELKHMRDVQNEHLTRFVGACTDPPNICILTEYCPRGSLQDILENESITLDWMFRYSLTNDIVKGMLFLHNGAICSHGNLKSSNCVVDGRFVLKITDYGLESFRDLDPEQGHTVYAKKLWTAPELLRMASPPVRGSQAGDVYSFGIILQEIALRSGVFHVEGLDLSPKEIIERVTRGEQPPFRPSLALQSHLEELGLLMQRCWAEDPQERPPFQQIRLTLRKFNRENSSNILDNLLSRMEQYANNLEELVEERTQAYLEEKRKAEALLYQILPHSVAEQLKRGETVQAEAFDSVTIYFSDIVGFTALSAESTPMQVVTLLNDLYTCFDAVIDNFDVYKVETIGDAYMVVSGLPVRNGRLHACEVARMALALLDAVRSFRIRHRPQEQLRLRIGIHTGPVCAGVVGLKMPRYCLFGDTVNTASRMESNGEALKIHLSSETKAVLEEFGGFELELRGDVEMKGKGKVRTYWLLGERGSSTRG
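Compound pre-incubated 30 min at room temperature on GloSensor-loaded HEK293 cells stably carrying hNpr1 and the pGS-40F cGMP biosensor. Stimulation uses hNppA at 0.1 nM final; luminescence is taken at baseline and 20 min post-agonist.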
3T3 cytotox = NIH 3T3 cell cytotoxicity | Potency, µM (top dose mostly 96.7 µM), without a hit: at the highest dose activity change, negative = cytotoxicity, usual class: inhibitors | NIH 3T3 viability, CellTiter-Glo ATP luminescence, 48-72 h | hit rate 4.3% among 94,000 | AID 1345082; also: % is scaled to controls: 0 for no effect and ±100 for the full control effect; nearly all actives have a fitted effect of over 55% in size
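NIH 3T3 cells at 400 cells/well received 23 nL of compound by pintool and were incubated 48 or 72 h at 37 °C. Viability was read as ATP-coupled CellTiter-Glo luminescence.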
GPT2 inhibitor = blocks human glutamate pyruvate transaminase 2 | Q8TD30 | Recombinant GPT2, coupled pyruvate oxidase/HRP Amplex Red fluorescence | Potency, µM (highest dose often 57.7 µM), for the others: top-dose activity change, negative = inhibition, actives largely listed as inhibitors | hit rate 0.25% among 100,000; also: % is scaled to controls: 0 for no effect and ±100 for the full control effect; nearly all actives have a fitted effect of over 60% in size
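GPT2 10ng/uL, a-KG 250uM, L-Ala 2mM, HEPES pH7.5 + 0.0001% Tween; 30 min RT. Then Amplex mix (PO/HRP/ThPP), 30 min RT dark, fluorescence. AOA 50uM used as positive control.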
FLuc inh-1 = Photinus pyralis luciferase inhibition. P08659. hit rate 2.5% among 76,000. Potency, µM (doses to about 115 µM), actives largely listed as inhibitors. purified P. pyralis luciferase, luminescence, biochemical. AID 1347043; also: % is scaled to controls: 0 for no effect and ±100 for the full control effect; nearly all actives have a fitted effect of over 65% in size
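Purified P. pyralis luciferase (10nM final) in 50mM Tris acetate pH 7.5, 10mM Mg acetate, 0.01% Tween-20, 0.05% BSA with 10uM D-luciferin and 10uM ATP. Compounds titrated qHTS. Luminescence imaged on CCD.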
HEK cytotox = HEK 293 cell cytotoxicity; AID 1345083; HEK 293 viability, ATP luminescence (CellTiter-Glo), 48-72 h; hit rate 6.6% among 94,000; Potency, µM (titrated, usually from 115 µM), for inactives: at the highest dose activity change, negative = cytotoxicity, most hits filed as inhibitors; also: % is scaled to controls: 0 for no effect and ±100 for the full control effect; nearly all actives have a fitted effect of over 60% in size
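HEK 293 seeded at 250 cells/well receive compound via pintool. After 48 or 72 hr at 37 degree Celsius, 5% CO2 and 95% humidity, CellTiter-Glo is dispensed and luminescence read following 10 min at room temperature.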
FLuc SDR -ATP = stabilizes firefly luciferase without ATP. shares compounds with FLuc inh-1. Purified FLuc-C-HiBiT, Nano-Glo HiBiT luminescence, no ATP. Potency, µM (doses to about 32.7 µM), inactives show at the top dose activation (signal gain), hits mostly activators. hit rate 7.8% among 1,300. AID 1963318; also: nearly all actives have a fitted effect of over 55% in size
FLuc SDR ATP = binders stabilizing firefly luciferase, plus ATP; purified FLuc-C-HiBiT + ATP, HiBiT complementation luminescence; hit rate 8.7% among 1,300; Potency, µM (series often up to 32.7 µM), inactives show top-dose activation (gain of signal), most hits filed as activators; shares compounds with FLuc inh-1;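 also: signal reports ligand binding via conformational change of the enzyme rather than luciferase catalysis; % of control where 0% means no effect; nearly all actives have a fitted effect of over 55% in size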
FLuc inh-2 = inhibitors of firefly luciferase enzymatic activity | shares compounds with FLuc inh-1 | purified FLuc-C-HiBiT enzyme, luciferin luminescence | Potency, µM (top dose mostly 32.7 µM), for the others: top-dose activity change, negative = inhibition, usual class: inhibitors | hit rate 42% among 1,300; also: % is scaled to controls: 0 for no effect and ±100 for the full control effect; nearly all actives have a fitted effect of over 70% in size
The depositor's hits bear a star; i = inactive; ? = inconclusive; . = not tested or not shown; [ ] = dose if it differs, or a comment. Unless noted, calls follow the shape of the dose curve; as a rule, active = well fitted curve in the direction sought with a large enough effect; inconclusive = small, poorly fitted or top-dose-only effect, or another doubt; inactive = no such curve, though single readings can be large; an effect the other way counts as inactive or inconclusive. Potency is read from the fitted curve at half-maximal effect.

SMILES | hNpr1 antagonist | 3T3 cytotox | GPT2 inhibitor | FLuc inh-1 | HEK cytotox | FLuc SDR -ATP | FLuc SDR ATP | FLuc inh-2
Cc1ccc(-c2cc3c(=O)n(CCNC(=O)c4ccc(C)s4)ccn3n2)c(C)c1 | 0% | ? | i | 4.5µM* | ? | 27% | ? | 7µM*
CNC(=O)c1cccc(-c2cnc(NC(=O)c3ccncc3)c3c2CCO3)c1 | -15%[70.6 µM] | ? | -5%[88.5 µM] | 13µM* | -15%[172 µM] | 23%[49.3 µM] | ? | ?
COCCC(=O)N1CCC(N2C(=O)C(O)C23CCCCC3)CC1 (centres undefined) | 3% | 0% | i | i | -6% | . | . | .
COc1ccc(-c2nc3ccccc3s2)cc1NC(=O)c1ccccc1F | . | . | . | . | . | 15% | 7% | -16%
O[C@@H]1C[C@@H](c2nc(-c3cnccn3)no2)N(Cc2cccs2)C1 | 1%[70.6 µM] | -26%[174 µM] | -23%[88.5 µM] | i | -14%[172 µM] | . | . | .
O=C(O)c1cccc(-c2noc(-c3ccccc3Cl)n2)c1 | . | . | . | . | . | 2.8µM* | 0.0062µM* | 0.0035µM*
COc1ccc(CNC(=O)Nc2cccc(-c3ccc(N4CCCCC4)nn3)c2)cc1 | 8.9µM* | ? | i | 0.25µM* | ? | 2µM* | ? | 0.5µM*
Cc1ccc(-c2nc3ccccc3s2)cc1NC(=O)c1ccc(-c2cccc(Cl)c2)o1 | . | . | . | . | . | 15% | 11% | -15%
CC1(NC(=O)C2CC2)CN(Cc2nc(-c3ccccc3OCc3ccccc3)cs2)C1 | -14%[70.6 µM] | ? | 2%[88.5 µM] | 7.9µM* | 79µM* | 19%[49.3 µM] | 13%[49.3 µM] | ?
O=C(Nc1nc2ccccc2s1)c1ccc2c(c1)OCCN(CCC(F)(F)F)C2 | ? | ? | i | 13µM* | 20µM* | 13%[49.3 µM] | 10%[49.3 µM] | ?
O=C(NC1CCN(c2cc(-c3ccc(Cl)cc3)[nH]n2)C1)c1ccc2c(c1)OCO2 (centres undefined) | -29% | ? | ? | i | ? | . | . | .
CCCN1CCOc2ccc(C(=O)NCc3ccccc3F)cc2C1 | 0% | -6% | i | i | -25% | . | . | .
COc1ccccc1-c1[nH]nc2ncc(-c3ccnc(C)c3)nc12 | -1%[70.6 µM] | ? | -1%[88.5 µM] | i | ? | . | . | .
COCCN1CCNc2cc(-c3cccc(OC)c3)ncc2C1 | . | . | . | . | . | ? | 14%[49.3 µM] | 20µM*
O=C(Nc1cccc(C(F)(F)F)c1)O[C@@H]1CO[C@H]2[C@@H]1OC[C@@H]2NS(=O)(=O)c1cccs1 | -7% | ? | -7% | i | ? | . | . | .
CCC(=O)Nc1ccc(C2(C(=O)O)CCCCC2)cc1 | 5% | i | i | i | 6% | . | . | .
CCOC(=O)C1CCCN(c2ncnc3c2cnn3-c2ccc(C)c(Cl)c2)C1 (centres undefined) | . | . | . | . | . | 12% | 10% | -6%
c1cncc(-c2noc(CCc3nc(C4CCOC4)no3)n2)c1 (centres undefined) | 4% | -24% | -8% | i | -20% | . | . | .
Cn1cc(CN2C[C@H](C(=O)Nc3nccs3)C[C@H]2c2cccc(C(F)(F)F)c2)cn1 | 1%[70.6 µM] | ? | 1%[88.5 µM] | i | ? | . | . | .
O=C(c1ccc(Cl)cc1)N1CCC2(Cc3ccccc3NC2=O)C1 (centres undefined) | -27%[70.6 µM] | ? | 0%[88.5 µM] | i | ? | . | . | .
Cc1ccc(-c2cc3c(=O)n(CCNC(=O)c4nccc5ccccc45)ccn3n2)c(C)c1 | -12% | ? | -1% | 3.5µM* | 45µM* | 23% | 16% | 8.8µM*
Cc1cc(NC(=O)c2ccccc2F)ccc1-c1nc2ccccc2s1 | . | . | . | . | . | 18% | 14% | ?
CCCNC(=O)N(C1CCOCC1)C1CCN(C(=O)c2ccc3ncccc3c2)CC1 | -15% | i | i | i | 6% | . | . | .
COc1cc(C)sc1C(=O)NCC1CCN(c2cnn(C)c(=O)c2)C1 (centres undefined) | 3% | -16% | 1% | i | -21% | . | . | .
CC(=O)NC[C@H]1Cn2cc(-c3ccccc3)nc2CO1 | 5%[70.6 µM] | i | -14%[88.5 µM] | ? | i | . | . | .
SMILES | hNpr1 antagonist | 3T3 cytotox | GPT2 inhibitor | FLuc inh-1 | HEK cytotox | FLuc SDR -ATP | FLuc SDR ATP | FLuc inh-2
Cc1ccc(C(=O)N(C)C2CCc3nn(CC4CC4)c(=O)n3CC2)c(=O)[nH]1 (centres undefined) | 1% | 2% | ? | i | i | . | . | .
CCn1c2c(c(=O)n1Cc1ccccc1)CCN(C(=O)C1CCCO1)C2 (centres undefined) | 0%[70.6 µM] | ? | -17%[88.5 µM] | i | i | . | . | .
Cc1ccc(Nc2ccnc(N3CCN(C(=O)c4cccc(Cl)c4)CC3)n2)cc1 | . | ? | i | . | ? | . | . | .
CCCCCNC(=O)c1noc(-c2ccccc2F)n1 | -9% | ? | -31% | ? | ? | . | . | .
CCC(C(=O)NCCn1ccn2nc(-c3ccc(OC)cc3)cc2c1=O)c1ccccc1 (centres undefined) | -17% | ? | -2% | 8.9µM* | ? | 25% | 14% | ?
COc1ccc(Br)cc1C(=O)Nc1nc2ccc(F)cc2s1 | . | . | . | . | . | 16% | 11% | -8%
Cc1cc(F)ccc1NC(=O)c1csc2c1CCC(C)C2 (centres undefined) | . | . | . | . | . | 26% | 20% | ?
CCOC(=O)N1CCc2c(sc(NCc3ccc(OCC)cc3)c2C(=O)Nc2ccc(OC)cc2OC)C1 | . | . | . | . | . | 13% | ? | 3.9µM*
O=C1c2cnc(-c3ccc(Cl)cc3)nc2OCCN1CC1CC1 | . | . | . | . | . | 24%[49.3 µM] | ? | 4µM*
Cc1ccc(CCNC(=O)C2CCN(c3cc(C(F)(F)F)nc(C)n3)CC2)cc1 | -23% | -29% | -6% | i | ? | . | . | .
Clc1ccc(-c2cc3c(cn2)CN(Cc2ccncc2)CCN3)cc1 | ? | ? | -28%[88.5 µM] | 2.2µM* | 89µM* | 31%[49.3 µM] | ? | 16µM*
Cc1ccc(NC(=O)Nc2ccc(C)n(CC(=O)NC(C)(C)C)c2=O)cc1 | 0% | -18% | 0% | 4µM* | ? | ? | ? | 3.9µM*
COCCNC(=O)C1CCN(C(=O)c2nnn3c2COC(c2ccc(C)cc2)C3)CC1 (centres undefined) | -2% | i | i | 5.6µM* | 9% | 12% | ? | ?
COc1ccc2cc(-c3nc4ccc(C(=O)O)cc4[nH]3)c(=O)oc2c1 | . | . | . | . | . | 0.79µM* | 0.02µM* | 0.016µM*

From PubChem BioAssay
